Results from PubChem BioAssay.
The other results are listed elsewhere or left out. Records with an inconclusive call do not appear. Active and inactive are the calls of the source.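 Rule for the calls, unless noted: active = thallium entry rate above the same plate's blocked-transporter control wells by more than 3 SD; inconclusive = the two repeat wells disagree; inactive = the rest.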

Tests used:
[1] = target: Solute carrier family 12 member 5 (Homo sapiens) (UniProt Q9H2X9); assay: retest of KCC2 transport modulators without sodium – cell-based, HEK293 KCC2, thallium flux, secondary assay, confirmation (AID 1713;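 active = thallium flux slope above the same plate's solvent-only control mean plus 3 SD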); conditions: FluoZin2 fluorescence, at 10 µM, stronger effect = higher value
Sequence of Solute carrier family 12 member 5 (Homo sapiens) (Q9H2X9 whole entry, looked up): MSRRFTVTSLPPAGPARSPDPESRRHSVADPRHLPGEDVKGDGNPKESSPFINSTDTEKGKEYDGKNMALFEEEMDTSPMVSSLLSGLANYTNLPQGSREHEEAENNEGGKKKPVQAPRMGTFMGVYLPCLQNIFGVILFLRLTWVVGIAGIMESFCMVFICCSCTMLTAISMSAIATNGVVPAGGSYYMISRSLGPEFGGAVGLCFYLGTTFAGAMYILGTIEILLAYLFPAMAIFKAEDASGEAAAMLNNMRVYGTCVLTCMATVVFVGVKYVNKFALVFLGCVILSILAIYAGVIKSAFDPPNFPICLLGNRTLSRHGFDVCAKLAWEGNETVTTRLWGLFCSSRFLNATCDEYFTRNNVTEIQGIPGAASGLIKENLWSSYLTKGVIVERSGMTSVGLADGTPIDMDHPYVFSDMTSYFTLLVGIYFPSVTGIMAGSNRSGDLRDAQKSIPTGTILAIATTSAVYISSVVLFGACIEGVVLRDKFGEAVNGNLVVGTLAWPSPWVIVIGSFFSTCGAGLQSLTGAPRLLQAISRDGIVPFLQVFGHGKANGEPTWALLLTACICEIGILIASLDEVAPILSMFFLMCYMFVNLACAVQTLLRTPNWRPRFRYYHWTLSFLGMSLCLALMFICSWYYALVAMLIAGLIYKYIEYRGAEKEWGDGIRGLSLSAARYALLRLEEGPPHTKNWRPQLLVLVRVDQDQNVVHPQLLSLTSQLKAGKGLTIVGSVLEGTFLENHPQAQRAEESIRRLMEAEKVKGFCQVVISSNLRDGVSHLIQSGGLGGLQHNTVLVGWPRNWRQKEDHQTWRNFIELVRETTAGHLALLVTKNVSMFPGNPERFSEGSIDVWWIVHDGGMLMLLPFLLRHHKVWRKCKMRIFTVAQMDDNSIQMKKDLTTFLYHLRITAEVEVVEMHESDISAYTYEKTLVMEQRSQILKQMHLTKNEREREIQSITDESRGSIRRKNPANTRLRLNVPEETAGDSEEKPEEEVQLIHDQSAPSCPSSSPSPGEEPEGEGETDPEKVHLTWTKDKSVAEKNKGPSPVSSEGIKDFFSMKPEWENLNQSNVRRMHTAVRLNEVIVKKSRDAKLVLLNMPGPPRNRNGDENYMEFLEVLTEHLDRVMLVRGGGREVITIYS

[2] = PubChem AID 1714; conditions: HEK293-KCC2 + bumetanide/ouabain, thallium flux FluoZin2; at 10 µM; stronger effect = higher value;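 note: raw slope of fluorescence over initial fluorescence between 10 and 20 s after thallium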
[3] = target: Solute carrier family 12 member 5 (Homo sapiens) (UniProt Q9H2X9); assay: retest of KCC2 transport modulation, ouabain-free – cell-based, HEK293 KCC2, thallium flux, FluoZin2, secondary assay 2, confirmation (AID 1715;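 active = thallium flux slope more than 3 SD above or below the plate's solvent-only control mean, mostly below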;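 note: raw slope with 0.1% DMSO as baseline and bumetanide as block control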); conditions: HEK293-KCC2, thallium flux FluoZin2 fluorescence; at 10 µM; actives lie on both sides; F/F0 rise rate, 10–20 s post-thallium
[4] = compound effects on native HEK Tl+ uptake – HEK cells, counterscreen 1, counter-screen for KCC2 modulator project, confirmation (AID 1716;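 active = thallium flux rate significantly above the same plate's solvent-only control wells, beyond their mean plus 3 SD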); conditions: HEK293 parental cells, thallium flux FluoZin2, ouabain; at 10 µM; baseline-ratio fluorescence slope, 10–20 s after thallium
[5] = target: Solute carrier family 12 member 5 (Homo sapiens) (UniProt Q9H2X9); assay: modulation of KCC2 thallium flux in HEK cells – cell-based, ouabain, retest, confirmation (AID 1717;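 active = thallium flux slope beyond 3 SD from same-plate DMSO control mean in most replicates, usually higher, sometimes lower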;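 note: slope of initial-normalized fluorescence between seconds 10 and 20 after thallium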); conditions: HEK293-KCC2, thallium flux FluoZin2 fluorescence, at 10 µM, bidirectional: low = inhibitor, high = activator
[6] = native HEK Tl+ uptake effects, second counter-screen – HEK cells, counterscreen 2, counter-screen for KCC2 modulator project, confirmation (AID 1718;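 active = thallium flux slope above the same plate's solvent-control mean plus 3 SD in both duplicate wells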;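 note: run without ouabain in cells lacking the KCC2 cotransporter; slope of fluorescence scaled to its starting value between 10 and 20 s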); conditions: HEK293 parental, thallium flux FluoZin-2 fluorescence slope; at 10 µM
[7] = inhibitors of TNFa-induced NFkB p65 translocation, primary screen, imaging, HUVEC, MLSMR starter and 10KST1 sets (AID 438;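 active = inhibition above 20% together with a positive visual image hit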;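 note: compound added about 3h40 before a 20 min TNFalpha stimulation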;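 for inhibition: signal is the nuclear over cytoplasmic p65 intensity ratio per well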); conditions: HUVEC TNFa-induced p65 nuclear translocation; cell count: measured here: nuclei count (cytotoxicity indicator), at 2.08 µM; inhibition: at 2 µM, stronger effect = higher value, 0% TNFa-plus-vehicle, 100% no-TNFa wells
[8] = reduction of polyQ htt aggregates in cells – imaging, exon1htt(103Q)mCFP cells, high-content imaging, primary screen (AID 483;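 active = visual image review flags a hit and inhibition of aggregation exceeds 20%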;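 note: compound exposure lasted 3 days before fixation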;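 for nuclei count: percent of the per-plate median nuclei count of sample wells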); conditions: exon1htt(103Q)mCFP cell line, aggregate imaging, at 2 µM; inhibition of aggregation: stronger effect = higher value; nuclei count: measured here: cell count, toxicity
[9] = endothelial E-selectin expression blockers – imaging, HUVEC, immunofluorescence, MLSMR starter and 10KST1 sets, primary screen (AID 487;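 active = visually confirmed hit in the image check and inhibition above 20%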;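 for inhibition: signal is fraction of cell area covered by stained E-selectin grains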;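 for nuclei count: 100% = median nuclei count of all wells on the same plate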); conditions: HUVEC TNFalpha-induced E-selectin immunofluorescence imaging, at 2 µM; inhibition: stronger effect = higher value; nuclei count: measured here: cell number, toxicity
[10] = Primary imaging screen for DUSP6 inhibitors that restore phospho-Erk in transfected HeLa cells, chemical complementation (AID 609;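 active = compounds giving at least 50% inhibition in the cell-based MKP-3 phosphatase rescue imaging test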;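 for inhibition: phospho-Erk level distribution per well compared with pooled transfected vehicle control wells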); conditions: HeLa MKP-3 transfected, phospho-Erk imaging KS statistic, at 10 µM, cells stimulated with TPA for 15 min
[11] = target: Dual specificity protein phosphatase 6 (Homo sapiens) (UniProt Q16828); assay: as above; conditions: HeLa MKP-3 transfected, phospho-Erk imaging KS statistic; at 10 µM; stronger effect = higher value; cells stimulated with TPA for 15 min
Sequence of Dual specificity protein phosphatase 6 (Homo sapiens) (Q16828 whole entry, looked up): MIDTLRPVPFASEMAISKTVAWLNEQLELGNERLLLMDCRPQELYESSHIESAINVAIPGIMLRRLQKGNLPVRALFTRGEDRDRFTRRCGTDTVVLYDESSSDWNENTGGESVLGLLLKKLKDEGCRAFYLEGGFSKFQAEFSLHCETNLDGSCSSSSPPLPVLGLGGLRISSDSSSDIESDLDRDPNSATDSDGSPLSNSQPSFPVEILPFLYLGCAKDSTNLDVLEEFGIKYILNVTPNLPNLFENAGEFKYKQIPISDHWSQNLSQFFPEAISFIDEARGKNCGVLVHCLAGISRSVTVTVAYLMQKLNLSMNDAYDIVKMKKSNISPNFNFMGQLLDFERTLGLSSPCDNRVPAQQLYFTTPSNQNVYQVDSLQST

[12] = target: Voltage-gated potassium channel subunit beta-2 (Rattus norvegicus) (UniProt P62483); assay: inhibitors of rat Kvbeta2 reductase activity – biochemical, NADPH fluorescence, primary screen (AID 622;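 active = fluorescence slope higher than the sample average by over 3 SD, cut at about -0.22 in these data, passing the limit was not always enough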;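 note: slope of raw intensity against log time taken from 70 to 1610 s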); conditions: recombinant KvBeta, 4-cyanobenzaldehyde reduction, at 10 µM, stronger effect = higher value
Sequence of Voltage-gated potassium channel subunit beta-2 (Rattus norvegicus) (P62483 whole entry, looked up): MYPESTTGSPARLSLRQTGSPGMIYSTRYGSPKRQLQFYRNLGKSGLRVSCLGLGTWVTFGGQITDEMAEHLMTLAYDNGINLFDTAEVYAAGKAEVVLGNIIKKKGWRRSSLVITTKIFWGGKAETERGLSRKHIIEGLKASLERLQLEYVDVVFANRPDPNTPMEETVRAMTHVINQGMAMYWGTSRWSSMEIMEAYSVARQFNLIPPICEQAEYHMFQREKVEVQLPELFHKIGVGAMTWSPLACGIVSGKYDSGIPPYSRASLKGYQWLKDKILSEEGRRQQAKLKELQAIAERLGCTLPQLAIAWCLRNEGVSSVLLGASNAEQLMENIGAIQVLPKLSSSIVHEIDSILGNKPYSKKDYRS

[13] = target: Voltage-gated potassium channel subunit beta-2 (Rattus norvegicus) (UniProt P62483); assay: enhancers of rat Kvbeta2 NADPH turnover – biochemical, NADPH fluorescence, primary screen (AID 623;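 active = NADPH fluorescence slope more negative than the mean of all samples by about 3 SD, 99.7% confidence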;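 note: fluorescence intensity change per second fitted from 20 to 320 s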); conditions: Recombinant KvBeta, NADPH fluorescence decrease slope, 10 min; at 10 µM; stronger effect = lower value
[14] = target: Muscarinic acetylcholine receptor M4 (Homo sapiens) (UniProt P08173); assay: M4-linked GIRK flux change, two-sided – cell-based, HEK293 M4/GIRK, thallium flux, BTC-AM, M4 allosteric agonist project, primary screen (AID 625;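 active = fluorescence slope after compound addition differing from the mean of all tested samples at 99.7% confidence, mostly higher but some lower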;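 note: thallium influx through GIRK channels coupled to M4 in HEK293 cells with BTC-AM dye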); conditions: at 10 µM, actives lie on both sides
Sequence of Muscarinic acetylcholine receptor M4 (Homo sapiens) (P08173 whole entry, looked up): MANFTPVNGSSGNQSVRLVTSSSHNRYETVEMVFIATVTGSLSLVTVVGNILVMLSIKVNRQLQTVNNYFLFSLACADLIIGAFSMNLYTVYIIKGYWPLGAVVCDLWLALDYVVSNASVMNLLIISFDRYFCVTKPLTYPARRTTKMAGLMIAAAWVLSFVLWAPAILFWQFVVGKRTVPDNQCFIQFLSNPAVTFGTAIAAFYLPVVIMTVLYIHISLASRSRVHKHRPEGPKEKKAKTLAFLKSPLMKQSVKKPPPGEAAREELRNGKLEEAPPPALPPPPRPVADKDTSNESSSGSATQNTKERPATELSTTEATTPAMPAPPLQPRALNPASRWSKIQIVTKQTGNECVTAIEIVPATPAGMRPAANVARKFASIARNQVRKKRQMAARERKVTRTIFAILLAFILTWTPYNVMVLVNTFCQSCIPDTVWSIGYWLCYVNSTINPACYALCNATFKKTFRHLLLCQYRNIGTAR

[15] = inhibitors of larval lipid processing in zebrafish, primary screen, whole organism, PED6 fluorescence, gall bladder and intestine (AID 686;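 active = a full or partial loss of lipid-probe fluorescence in the fish gall bladder, intestine or both, judged by eye; inactive = no fluorescence loss, or compound toxic to the fish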;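 note: larvae 5 to 7 days old with five fish per well; signal comes from phospholipase A2 cleavage of quenched PED6 carried via bile; overnight exposure to compound and PED6 before scoring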); conditions: Zebrafish larvae PED6 lipid processing, fluorescence scoring; screened at 20 µM (by protocol)
[16] = loss of swimming-algae plug formation – whole organism, Chlamydomonas reinhardtii, WT vs cilia-less mutant, absorbance, 96-well, primary screen (AID 463189;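 active = inhibition at or above 50% relative to wild type and mutant plate controls; inactive = inhibition below 50%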;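 note: 0% = wild type cc124 cells in DMSO and 100% = ciliumless bld1 mutant cells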); conditions: Chlamydomonas reinhardtii gravitaxis, OD600 absorbance, 2 days; at 10 µM; stronger effect = higher value
[17] = blockers of RIG-like receptor reporter activation – cell-based, Sendai virus stimulus, luciferase, 10K MLSCN set, TLR/RLR signaling modifier project, primary screen (AID 602276;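 active = inhibition at or above 50% at 10 µM; inactive = inhibition below 50%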;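 note: firefly luciferase from ISG56 promoter only with Renilla not read in this screen; 0% = Sendai virus plus DMSO and 100% = medium plus DMSO without virus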); conditions: HEK293 RL24 IRF3 luciferase reporter, at 10 µM, stronger effect = higher value
[18] = TLR3 IRF3 reporter activation blockers – cell-based, poly I:C stimulus, luciferase, 10K MLSCN set, primary screen (AID 602277;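 active = inhibition of the reporter signal at or above 50%; inactive = inhibition below 50%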); conditions: HEK293-TLR3 RL24 IRF3 luciferase reporter, at 10 µM, stronger effect = higher value

CCC(C)Cn1c(O)cc2nn(-c3nc4ccccc4s3)c(=O)c-2c1C (centres undefined)
active: normalized thallium flux [2] 0.0393 | normalized thallium flux [3] 0.0456 | thallium flux rate (normalised fluorescence) [4] 0.0308 | raw Tl+ flux slope (below DMSO = inhibition, above = activation) [5] 0.0409 | thallium flux slope [6] 0.0328
inactive: normalised thallium flux (F/F0 slope) [1] 0.00617

O=C1/C(=C\c2ccsc2)NC(=S)N1c1ccccc1
active: normalised thallium flux (F/F0 slope) [1] 0.024 | normalized thallium flux [2] 0.0414 | normalized thallium flux [3] 0.039 | thallium flux rate (normalised fluorescence) [4] 0.0238 | raw Tl+ flux slope (below DMSO = inhibition, above = activation) [5] 0.0341 | thallium flux slope [6] 0.024

O=[N+]([O-])c1ccccc1/C=N/n1c(COc2ccccc2)n[nH]c1=S
active: normalized thallium flux [2] 0.0786 | thallium flux rate (normalised fluorescence) [4] 0.0168 | thallium flux slope [6] 0.0116
inactive: normalised thallium flux (F/F0 slope) [1] 0.00593 | normalized thallium flux [3] 0.0297

COC(=O)c1cccnc1NC(=S)NC(C)C
active: normalised thallium flux (F/F0 slope) [1] 0.0244 | normalized thallium flux [2] 0.0413 | thallium flux rate (normalised fluorescence) [4] 0.035 | raw Tl+ flux slope (below DMSO = inhibition, above = activation) [5] 0.0394 | thallium flux slope [6] 0.0178
inactive: normalized thallium flux [3] 0.0368

Cc1cccc(NS(=O)(=O)c2ccc(C)c(C(N)=O)c2)c1
inactive: normalised thallium flux (F/F0 slope) [1] 0.00589 | normalized thallium flux [2] 0.00471 | normalized thallium flux [3] 0.0297 | thallium flux rate (normalised fluorescence) [4] 0.00787 | raw Tl+ flux slope (below DMSO = inhibition, above = activation) [5] 0.0187 | thallium flux slope [6] 0.0102

Cc1ccc(Nc2nnc(SCC(=O)c3cc4ccccc4o3)s2)cc1C
active: normalized thallium flux [3] 0.0195 | raw Tl+ flux slope (below DMSO = inhibition, above = activation) [5] 0.00819
inactive: normalised thallium flux (F/F0 slope) [1] 0.00887 | normalized thallium flux [2] 0.00668 | thallium flux rate (normalised fluorescence) [4] 0.00694 | thallium flux slope [6] 0.00899

COc1cc(NC(=O)c2ccccc2NS(=O)(=O)c2ccc(Cl)s2)cc(OC)c1
active: raw Tl+ flux slope (below DMSO = inhibition, above = activation) [5] 0.0161
inactive: normalised thallium flux (F/F0 slope) [1] 0.00642 | normalized thallium flux [2] 0.00732 | normalized thallium flux [3] 0.0336 | thallium flux rate (normalised fluorescence) [4] 0.00377 | thallium flux slope [6] 0.0111

CC(=O)NC(=S)NNC(=O)c1ccc(Br)cc1
active: normalized thallium flux [2] 0.0133 | thallium flux rate (normalised fluorescence) [4] 0.0158 | thallium flux slope [6] 0.0176
inactive: normalised thallium flux (F/F0 slope) [1] 0.00779 | normalized thallium flux [3] 0.0358

Oc1ccccc1/C=N/n1c(-c2cccs2)n[nH]c1=S
inactive: normalized thallium flux [3] 0.0326
active: normalised thallium flux (F/F0 slope) [1] 0.02 | normalized thallium flux [2] 0.0602 | thallium flux rate (normalised fluorescence) [4] 0.0173 | raw Tl+ flux slope (below DMSO = inhibition, above = activation) [5] 0.0288 | thallium flux slope [6] 0.0224

COc1ccc(Oc2c(Cl)cnn(-c3ccccc3)c2=O)cc1
active: raw Tl+ flux slope (below DMSO = inhibition, above = activation) [5] 0.0166
inactive: normalised thallium flux (F/F0 slope) [1] 0.00949 | normalized thallium flux [2] 0.0065 | normalized thallium flux [3] 0.0314 | thallium flux rate (normalised fluorescence) [4] 0.00741 | thallium flux slope [6] 0.00996

COc1ccc([N+](=O)[O-])cc1NC(=O)COC(=O)/C=C/c1ccco1
inactive: normalised thallium flux (F/F0 slope) [1] 0.00867 | normalized thallium flux [2] 0.00651 | normalized thallium flux [3] 0.0316 | thallium flux rate (normalised fluorescence) [4] 0.0079 | raw Tl+ flux slope (below DMSO = inhibition, above = activation) [5] 0.0204 | thallium flux slope [6] 0.011

Cc1nn(-c2ccccc2)c2sc(C(=O)N(Cc3ccco3)C(C)C(=O)NC(C)(C)C)cc12 (centres undefined)
inactive: normalised thallium flux (F/F0 slope) [1] 0.00786 | normalized thallium flux [2] 0.00436 | normalized thallium flux [3] 0.0324 | thallium flux rate (normalised fluorescence) [4] 0.00693 | raw Tl+ flux slope (below DMSO = inhibition, above = activation) [5] 0.0198 | thallium flux slope [6] 0.0103

COc1cccc(-c2nnc(NC(=O)c3ccc(S(=O)(=O)N(CC(C)C)CC(C)C)cc3)o2)c1
inactive: normalised thallium flux (F/F0 slope) [1] 0.0109 | normalized thallium flux [3] 0.0331
active: normalized thallium flux [2] 0.0246 | thallium flux rate (normalised fluorescence) [4] 0.0752 | raw Tl+ flux slope (below DMSO = inhibition, above = activation) [5] 0.0359 | thallium flux slope [6] 0.0148

CCNCc1cc2cc(C)ccc2[nH]c1=O
132%: nuclei count [9]
inactive: inhibition [7] -5.2% | inhibition of aggregation [8] 1.8% | inhibition [9] -107% | inhibition [11] 2.71% | fluorescence slope [12] -0.515 | NADPH fluorescence slope [13] -4.8e-05 | fluorescence slope [14] 0.00569 | outcome [15] | normalised thallium flux (F/F0 slope) [1] 0.00875 | normalized thallium flux [2] 0.00485 | normalized thallium flux [3] 0.034 | thallium flux rate (normalised fluorescence) [4] 0.00817 | raw Tl+ flux slope (below DMSO = inhibition, above = activation) [5] 0.0185 | thallium flux slope [6] 0.0111 | inhibition [16] 9.6% | inhibition [17] 3.24% | inhibition [18] 16.9%
596: cell count [7]
-1.38: z-score ([10]; measured here: nuclear pErk red intensity z-score, stronger effect = higher value)
118%: nuclei count [8]
0.581: z-score ([10]; measured here: cell density z-score)
-1.49: z-score ([10]; measured here: nuclear c-Myc green intensity z-score)

COc1ccc(-c2cn(-c3ccc(OC)cc3)c(=S)[nH]2)cc1
inactive: normalised thallium flux (F/F0 slope) [1] 0.00623 | normalized thallium flux [3] 0.0299
active: normalized thallium flux [2] 0.0216 | thallium flux rate (normalised fluorescence) [4] 0.0163 | thallium flux slope [6] 0.0135

Cc1ccc(NCc2n[nH]c(=S)n2-c2ccccc2)cc1Cl
inactive: normalised thallium flux (F/F0 slope) [1] 0.00768 | normalized thallium flux [3] 0.0302 | thallium flux slope [6] 0.00946
active: normalized thallium flux [2] 0.0747 | thallium flux rate (normalised fluorescence) [4] 0.00846

O=C(NC(=S)N1CCc2ccccc21)c1ccco1
active: normalised thallium flux (F/F0 slope) [1] 0.00899 | normalized thallium flux [2] 0.0451 | normalized thallium flux [3] 0.0395 | thallium flux rate (normalised fluorescence) [4] 0.0311 | raw Tl+ flux slope (below DMSO = inhibition, above = activation) [5] 0.0407 | thallium flux slope [6] 0.0243

CC1CCCCN1S(=O)(=O)c1ccc(C(=O)Nc2nnc(-c3cccs3)o2)cc1 (centres undefined)
inactive: normalised thallium flux (F/F0 slope) [1] 0.0106 | normalized thallium flux [3] 0.033 | thallium flux slope [6] 0.0123
active: normalized thallium flux [2] 0.0292 | raw Tl+ flux slope (below DMSO = inhibition, above = activation) [5] 0.0294

O=S(=O)(c1cccc(S(=O)(=O)N2CCC(n3nnc4ccccc43)CC2)c1)N1CCCCC1
active: raw Tl+ flux slope (below DMSO = inhibition, above = activation) [5] 0.0174
inactive: normalised thallium flux (F/F0 slope) [1] 0.00996 | normalized thallium flux [2] 0.00678 | thallium flux rate (normalised fluorescence) [4] 0.00751
